Compounds without any hit were thinned out: in the full panel of roughly 83,000, 20% have a hit.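 Method: cells in 96-well plates; compound added at one concentration; 48 h incubation; percent growth measured; values under 10 scored active.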 Active and inactive are the calls of the source.
Test system: RXF 393 renal
Assay: NCI-60 one-dose screen, 48 h (100 = growth as untreated, 0 = no growth, -100 = all killed)
Conditions: 10 µM unless noted

Structure (SMILES)	growth
CCOC(C)(c1ccc(Cl)cc1)C1CCNCC1 (configuration not stated)	109% (inactive)
O=S(=O)(NCC[C@@H]1C[C@H]1c1ccc2ccccc2c1)c1ccc(C(F)(F)F)cc1	109% (inactive)
CC(CN1CCN(C)CC1)CN1c2ccccc2Sc2ccc(C(F)(F)F)cc21 (configuration not stated)	18.7% (inactive)
NC(=S)N/N=C(/c1cccs1)C1CC1	102% (inactive)
COc1cc(C2Nc3ccccc3S2)cc(CN2CCOCC2)c1O (configuration not stated)	78.5% (inactive)
O=[N+]([O-])c1cccc([I+]c2ccccc2)c1	72.4% (inactive)
C=CCn1c(SCC(=O)Nc2ccc(/C(C)=N\O)cc2)nnc1-c1cc(-c2ccccc2)nc2ccccc12	68.8% (inactive)
C=CC[C@]1(O)CC[C@H]2[C@@H]3CCc4cc(O)ccc4[C@H]3CC[C@@]21C	102% (inactive)
CC(=O)c1c(O)c(C)c(O)c2c1OC1=CC(=O)/C(=C(/C)N)C(=O)C12C (configuration not stated)	92.2% (inactive)
COc1c(B(O)O)cccc1-c1nc2c(F)cc3n[nH]c(C)c3c2c2c1CCCC2	-19.3% (active)
CCCCNCC(O)c1cc(-c2ccc(C(F)(F)F)cc2)nc(-c2ccc(C(F)(F)F)cc2)c1 (configuration not stated)	-94.4% (active)
Oc1[nH]c2ccc(Cl)cc2c1/C=c1/ccc2c(c1)N=C(c1ccc(F)cc1)N=2	63.4% (inactive)
COc1ccc(C(=O)c2c(N)nc3n2CCCC3)cc1OC	111% (inactive)
CCOC(=O)Nc1ccc2nc(-c3cscn3)[nH]c2c1	39.2% (inactive)
CCOC(=O)C(Nc1ccccc1)C(=O)OCC	114% (inactive)
CN1CCN(Cc2ccc(NC(=O)c3cncc(C#Cc4ncc5ccccn45)c3)cc2C(F)(F)F)CC1	-10.1% (active)
COS(=O)(=O)CCN(CCOS(C)(=O)=O)S(C)(=O)=O	105% (inactive)
O=C(c1ccccc1)N(CCCCl)C(=O)N(CCCCl)C(=O)c1ccccc1	111% (inactive)
OC(c1cc2cc(Cl)ccc2c2cc(C(F)(F)F)ccc12)C1CCCCN1 (configuration not stated)	-95.4% (active)
CC(C)CC(NC(=O)C(CCCN=C(N)N)NC(=O)OCc1ccccc1)C(=O)NC(CNC(=O)/C=C/c1ccccc1)C(C)C (configuration not stated)	107% (inactive)
CCn1c(CN2CCN(Cc3ccccc3)CC2)nc2cc(NC(=O)c3cccs3)ccc21	-92.4% (active)
COc1cc(C)cc2oc3oc(=O)c(-c4csc(-c5cc6ccccc6oc5=O)n4)cc3c(=O)c12	102% (inactive)
OC(c1cc2c(Cl)cc(Cl)cc2c2cc(C(F)(F)F)ccc12)C1CCCCN1 (configuration not stated)	-90.9% (active)
N#CC1=C(N)Oc2nc[nH]c(=O)c2C1c1cccs1 (configuration not stated)	97.8% (inactive)
Cc1cc(C)cc(Nc2cc(C)nc3nc(C(F)(F)F)nn23)c1	52.1% (inactive)
Cc1ccc(N2C3c4ccccc4N(S(=O)(=O)c4ccc(C)cc4)C2c2ccccc2N3S(=O)(=O)c2ccc(C)cc2)cc1	121% (inactive)
CCOC(=O)c1ccc(NC(=O)NC2=NCCS2)cc1	-15.3% (active)
